From PubChem BioAssay (NCATS)
Inconclusive results are not listed. Active and inactive are the calls of the source. Calls follow the shape of the dose curve; as a rule, active = well fitted inhibition curve with a large enough effect; inconclusive = small, poorly fitted or top-dose-only effect; inactive = flat fitted curve, though single readings scatter.

Legend:
Assay in all cases: qHTS profiling for inhibitors of Plasmodium falciparum proliferation (AID 504749); also: nearly all actives have a fitted effect of over 60% in size
Settings in all cases: P. falciparum in erythrocytes, SYBR Green DNA, 72 h; series mostly up to 28.7 µM
AA1029 = test system: AA1029
Outline: (§1)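 Parasite proliferation within erythrocytes, 72 h exposure. Endpoint: SYBR Green I fluorescence after overnight lysis at room temperature. Controls: 0.29 uM artemisinin, DMSO.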

ATS95 = test system: ATS95
Outline: as §1

C2A = test system: C2A
Outline: as §1

CP211 = test system: CP211
Outline: as §1

CP215 = test system: CP215
Outline: as §1

CP217 = test system: CP217
Outline: as §1

CP250 = test system: CP250
Outline: as §1

CP252 = test system: CP252
Outline: as §1

CP256 = test system: CP256
Outline: as §1

CP265 = test system: CP265
Outline: as §1

CP268 = test system: CP268
Outline: as §1

CP297 = test system: CP297
Outline: as §1

CP315 = test system: CP315
Outline: as §1

CP325 = test system: CP325
Outline: as §1

CP329 = test system: CP329
Outline: as §1

N140 = test system: N140
Outline: as §1

PAD = test system: PAD
Outline: as §1

SC27B = test system: SC27B
Outline: as §1

TAB113 = test system: TAB113
Outline: as §1

TAB165 = test system: TAB165
Outline: as §1

Measured: Potency

CC[C@@H](C)C(N)C(=O)O (stereo not given in full)
inactive: all assays above

COC(c1ccccc1)(c1ccccc1)C(Oc1nc(C)cc(C)n1)C(=O)O (stereo not given)
inactive: all assays above

NC(=O)NC(CCC(=O)O)C(=O)O (stereo not given)
inactive: all assays above

CCCCN1CC(O)C(O)C(O)C1CO (stereo not given)
inactive: all assays above

CC(=O)NC[C@@H]1CN(c2ccc(N3CCOCC3)c(F)c2)C(=O)O1
inactive: all assays above

CNC(=O)C(N)CSC(C)C1=C(C)c2cc3[n-]c(cc4nc(cc5[n-]c(cc1n2)c(C)c5CCC(=O)O)C(CCC(=O)O)=C4C)c(C)c3C(C)SCC(N)C(=O)NC.[Fe+2] (stereo not given)
inactive: all assays above
